SF-1 inh – blocks the human nuclear receptor SF-1; inhibition, % at 10 µM; actives 0.55% (n = 65,000); CHO-K1 Gal4-SF-1 LBD luciferase reporter; Q13285;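 active = inhibition above the mean inhibition of all tested compounds plus 3 SD, cut at about 48% in these data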;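 also: 0% = SF-1 transfected cells with DMSO and 100% = mock-transfected cells lacking SF-1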
Target sequence (Q13285 whole entry, looked up, the tested form may be a part): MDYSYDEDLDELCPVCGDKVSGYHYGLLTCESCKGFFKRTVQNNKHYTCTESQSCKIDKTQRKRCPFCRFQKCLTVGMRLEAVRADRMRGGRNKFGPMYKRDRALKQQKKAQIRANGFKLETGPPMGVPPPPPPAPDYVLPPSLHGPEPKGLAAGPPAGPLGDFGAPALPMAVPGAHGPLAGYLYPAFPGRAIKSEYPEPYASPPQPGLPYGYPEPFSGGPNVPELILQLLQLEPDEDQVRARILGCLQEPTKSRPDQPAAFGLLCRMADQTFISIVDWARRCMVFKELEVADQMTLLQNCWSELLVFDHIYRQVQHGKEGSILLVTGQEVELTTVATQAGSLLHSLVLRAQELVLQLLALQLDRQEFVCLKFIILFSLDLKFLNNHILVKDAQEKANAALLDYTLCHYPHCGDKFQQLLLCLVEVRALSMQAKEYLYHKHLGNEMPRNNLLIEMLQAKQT
Starred values were filed as active, the others as inactive. Many of the other results were omitted from the sample, so hits are more common in it than they were.

SMILES | SF-1 inh
COc1ccccc1NC(=O)C1=C(C)Nc2nc(CCCO)nn2C1c1ccc2c(c1)OCO2 (centres undefined) | -11.5
CC(C)CN(C(=O)c1ccc(=O)n(C)n1)c1nc2ccccc2s1 | -22.8
O=C(c1cccs1)N1CCn2c1nc1ccccc12 | -53.2
Cc1ccc(-c2nc(Nc3ccccc3)n[nH]2)cc1 | -64.5
CCc1c(C)nc(SC)n(CC#N)c1=O | 6.4
O=C(Nc1nccs1)c1ccc(CSc2nnnn2-c2ccccc2)cc1 | -40.7
CCOC(=O)N1CCN(S(=O)(=O)c2c(C)[nH]c(=O)[nH]c2=O)CC1 | -4.6
COc1ccc(-n2nc3cc(C)c(N)c(Br)c3n2)cc1 | -64.2
CCCC(=O)N1CCN(c2ccc(NC(=O)c3cc4ccccc4o3)cc2Cl)CC1 | 48.2*
O=C(O)c1cccc(OCc2ccccc2Cl)c1 | -80.1
Cc1c(NC(=O)Cn2nc(C(F)(F)F)c3c2CCCC3)c(=O)n(-c2ccccc2)n1C | -4.1
CS(=O)(=O)N1CCCC(C(=O)NCCN2CCC(Cc3ccccc3)CC2)C1 (centres undefined) | -15.0
CC(=O)c1cccc(-n2nnnc2SCC(=O)N2CCCC2)c1 | 2.4
O=C(COC(=O)CSCC(=O)N1CCCCC1)Nc1ccc(Cl)cc1 | 5.1
O=C(Nc1cccc(-c2nc3cc(Cl)ccc3o2)c1)C1CCCO1 (centres undefined) | -80.9
COc1ccc(CCC(=O)Nc2ccc(-c3noc(-c4ccc(OC)c(OC)c4)n3)cc2)cc1 | -75.4
Clc1ccc(-c2nnc(NC3=NCCCCC3)o2)cc1 | 57.6*
COc1cc(CC(NC(C)=O)C(=O)NC2CCN(c3nc(C)cc(C)c3C#N)CC2)cc(OC)c1 (centres undefined) | 71.4*
Cc1cccc(-n2ncc3c(N4CCC(C)CC4)ncnc32)c1 | -70.1
Cc1ccc(S(=O)(=O)N2CCN(C(=O)N3CCOCC3)C2C)cc1 (centres undefined) | 11.5
c1ccc2c(c1)CCN(CCCNc1nc3ccccc3n3cnnc13)C2 | -15.6
COCCCNC(=O)CCN1C(=O)COc2ccccc21 | 8.9
Cc1cc(NC(=O)CCCS(=O)(=O)c2nc(-c3cccs3)cc(C(F)(F)F)n2)no1 | 48.4*
CCCCOc1ccc(C(=O)O)cc1 | 12.5
Clc1cccc(-c2nc(-c3ccccn3)no2)c1 | 70.9*
SMILES | SF-1 inh
CSc1nc(C)cc(OCNC(=O)c2cccs2)n1 | -4.1
Cc1ccc(CNC(=O)c2cn(C3CCCC3)c(=O)c3c2c2ccccc2n3C)o1 | 15.5
O=C(c1ccc(NC2=NC3CS(=O)(=O)CC3S2)cc1)N1CCc2ccccc2C1 (centres undefined) | 1.7
O=C(CN(CC1CCCO1)C(=O)CCC(=O)Nc1ccccn1)NCC1CCCO1 (centres undefined) | -0.4
CC(C)CC1NC(=O)N(CC(=O)c2ccc3c(c2)OCCO3)C1=O (centres undefined) | -83.9
Cc1ccc(S(=O)(=O)N(Cc2nccn2C)C(C)C)cc1 | 8.9
O=c1c2ccccc2cnn1-c1nc2ccccc2s1 | 90.0*
CC(C)CCNC(=O)NC(=O)COc1ccccc1C#N | -8.4
CCOC(=O)NCC(C#CCN(CC)CC)N(CC)CC (centres undefined) | 8.5
Cc1cc(C)cc(-n2cc3c(=O)n(C)c(=O)n(C)c3c2)c1 | -0.7
COc1ccc(C)cc1-n1nnnc1SCc1nc2ccccc2s1 | -109.7
CCSCCNC(=O)c1cncc(Br)c1 | 17.0
Cc1nnc(NC(=O)NCN2C(=O)C3C4C=CC(C4)C3C2=O)s1 (centres undefined) | 6.9
Cc1cccc2cc(C#N)c(NCCNC(=O)NC3CCCCC3)nc12 | 15.1
O=C(Nc1sc2c(c1C(=O)O)CCCCC2)c1ccco1 | -57.4
COc1ccc(CC(=O)Nc2ccc(-c3nnc(-c4ccccc4)o3)cc2)cc1OC | 76.7*
CC(C)(C)c1ccc(OCc2nc(-c3ccccn3)no2)c(Br)c1 | -71.1
O=S1CCCSC1c1cccnc1 (centres undefined) | 0.7
O=C(CN1CCN(CC(=O)Nc2ccccn2)CC1)Nc1ccccn1 | 7.9
O=S1(=O)C=C(Sc2nc3cc(Cl)ccc3o2)c2ccccc21 | 70.8*
COc1ccc(N=c2scc(-c3ccc(S(=O)(=O)N4CCOCC4)cc3)n2CCCO)cc1 | 64.5*
CCn1c(SCC(=O)c2ccc(O)c(O)c2)nnc1-c1ccccc1OC | 4.7
CC(C)c1nc(SCC(=O)Nc2ccc3c(c2)OCCO3)c2c(=O)n(C)c(=O)n(C)c2n1 | 7.6
O=C(CCS(=O)CCC(=O)NCc1ccccc1)NCc1ccccc1 | 5.6
O=C(Cc1ccc(Cl)cc1)Nc1ccc(N2CCN(C(=O)c3ccco3)CC2)cc1 | 9.5
SMILES | SF-1 inh
c1ccc(-n2ncc3c(N4CCCCC4)ncnc32)cc1 | 68.7*
CCOC(=O)c1c(N)sc2c1CCS(=O)(=O)C2 | 5.2
CCOC(=O)CNc1c(N2CCN(c3ccccn3)CC2)c(=O)c1=O | -13.5
c1ccc(N2CCN(c3nc4cc5c(cc4s3)OCCO5)CC2)cc1 | -61.4
Cc1ccc(Nc2nc(CSc3nnnn3-c3ccccc3)cs2)cc1 | 5.9
COc1cc(NS(=O)(=O)c2ccc(C)cc2)c2ncccc2c1 | 94.3*
O=C(Nc1ccc2c(c1)OCO2)c1cccs1 | -60.7

Assay outcomes as filed in PubChem.
